# Screens: PubChem BioAssay, several laboratories
# CYP2C9 activ – increases human cytochrome P450 2C9 activity. recombinant CYP2C9, luciferin-H conversion, luminescence; stronger effect = higher value; factor 1 = untreated enzyme, 0 = blocked. activation factor at 5 µM. 96,000 tested, 1.4% active;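 active = activation factor of 2 or more for CYP2C9 at a 5 µM dose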;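 also: 0 = sulfaphenazole-blocked wells and 1 = vehicle-only wells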
# Target sequence (P11712 whole entry, looked up): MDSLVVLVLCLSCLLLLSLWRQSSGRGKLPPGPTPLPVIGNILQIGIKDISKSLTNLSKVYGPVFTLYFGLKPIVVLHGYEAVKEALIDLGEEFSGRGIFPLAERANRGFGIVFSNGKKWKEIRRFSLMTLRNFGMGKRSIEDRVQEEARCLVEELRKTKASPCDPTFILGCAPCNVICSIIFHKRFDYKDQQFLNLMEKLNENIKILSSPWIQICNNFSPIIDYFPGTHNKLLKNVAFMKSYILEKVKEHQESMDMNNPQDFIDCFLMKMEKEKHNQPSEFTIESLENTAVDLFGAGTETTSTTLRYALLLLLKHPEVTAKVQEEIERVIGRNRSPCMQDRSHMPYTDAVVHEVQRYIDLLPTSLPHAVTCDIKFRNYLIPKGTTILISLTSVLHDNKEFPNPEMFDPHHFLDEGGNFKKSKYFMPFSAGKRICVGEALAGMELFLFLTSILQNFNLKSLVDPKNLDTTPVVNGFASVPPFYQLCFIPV
# CYP2C9 inhib – human CYP2C9 inhibition | CYP2C9 Supersomes, luciferin-H conversion, luminescence | 96,000 tested, 20% active | P11712 | inhibition, % at 5 µM | AID 777;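 active = blocking of liver enzyme CYP2C9 beyond about 50% at 5 µM, limit read from the data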
# sEH activator – increases human soluble epoxide hydrolase activity; AID 717; 91,000 tested, 0.04% active; activation, % at 2 µM; purified human sEH enzymatic activity, activator screen; P34913; in the data active = activation above about 37%
# sEH inh – blocks human soluble epoxide hydrolase activity; P34913; recombinant human sEH enzymatic activity assay; inhibition, % at 2 µM; 91,000 tested, 0.34% active; in the data active = inhibition above about 80%
# CYP2C19 inhib – blocks human cytochrome P450 2C19; P33261; AID 778; CYP2C19 Supersomes, luciferin-H EGE luminescence, 30 min; inhibition, % at 5 µM; 96,000 tested, 21% active;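 active = CYP2C19 inhibition above a set limit at 5 µM in the primary screen, cut at about 50% in these data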;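 also: plate controls were negative control wells for no effect and 2.5 mM tranylcypromine positive control for full effect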
# CYP2C19 activ – increases human CYP2C19 enzyme activity. activation factor at 5 µM. P33261. AID 1025. 96,000 tested, under 10 active. recombinant CYP2C19, luciferin-H EGE luminescence; stronger effect = higher value; 0 = fully inhibited enzyme, 1 = untreated enzyme;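 active = activation factor of at least 2 at 5 µM in the primary screen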;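 also: 0 = wells with 2.5 mM tranylcypromine and 1 = vehicle-only wells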
# Numbers without * were called inactive; x = no result shown. This is a sample that favours compounds with a hit; in the whole collection about 27% have one here.
SMILES,CYP2C9 activ,CYP2C9 inhib,sEH activator,sEH inh,CYP2C19 inhib,CYP2C19 activ
COc1cc2[nH]c(=O)n(Cc3ccc(C(=O)NCC4CCCO4)cc3)c(=O)c2cc1OC (centres undefined),0.8,18,x,x,5,0.9
O=C(Nc1ccccc1F)N(CCCN1CCOCC1)Cc1cc2cc3c(cc2[nH]c1=O)OCCO3,0.5,52*,5,-7,90*,0.1
Cc1nc(SCC(=O)NC(=O)NCc2ccccc2)nc(C)c1C,0.7,33,-3,-2,59*,0.4
CC1=CC2=NC(=O)CC(C)(C(=O)N(CC(=O)NC(C)(C)C)Cc3cccs3)N2C=C1 (centres undefined),1,-3,-8,10,3,1
CCCC(c1nnnn1C(C)(C)CC)N(Cc1ccco1)Cc1cc2ccc(OC)cc2[nH]c1=O (centres undefined),0.6,41,1,-1,29,0.7
O=S(=O)(/C=C/c1ccccc1)Oc1ccccc1,1.1,-7,2,-6,79*,0.2
O=C(O)C1CCCCC1C(=O)NCCc1ccc(Cl)cc1 (centres undefined),0.6,40,-9,12,75*,0.3
O=C(CCCCCN1C(=O)c2ccccc2C1=O)Nc1ccc2c(c1)OCCO2,0.2,76*,-47,46,71*,0.3
COc1cccc(CNC(=O)C2CCN(c3cnccn3)CC2)c1,x,x,-4,5,x,x
CCCc1cc(=O)[nH]c(SCC(=O)N(CC)Cc2ccccc2)n1,0.8,22,7,-7,12,0.9
C=C(Br)Cn1c(CC)nc2ccccc21,1,-4,17,-16,2,1
CC(C)OCCCNC(=O)c1cc2c(s1)CS(=O)(=O)C2,1.1,-11,-8,6,7,0.9
C=CCn1c(-c2cccc3ccccc23)n[nH]c1=S,0.5,52*,-5,6,92*,0.1
COc1ccccc1N(C)S(=O)(=O)c1ccc(C(=O)OCC(=O)NCc2ccco2)cc1,0.1,88*,13,-12,35,0.7
CCOC(=O)c1c(C)n(C)c2ccc(OCC(O)CN3C(=O)c4ccccc4S3(=O)=O)cc12 (centres undefined),0.3,73*,4,-5,43,0.6
CCOC(=O)c1c(C)n(C)c2ccc(OC)c(NC(=O)CCN3CCSCC3)c12,0.6,44,3,-2,22,0.8
CCOC(=O)N1CCN(c2ccc3nnnn3n2)CC1,1,-2,-4,4,56*,0.4
CCS(=O)(=O)NCCCCc1ccccc1,0.8,19,-4,8,60*,0.4
O=c1[nH]c(NCCO)nc2c1C1(CCCCC1)Cc1ccccc1-2,0.9,6,25,-19,-1,1
O=C(CSc1nnc(-c2ccncc2)n1Cc1ccccc1)Nc1nccs1,0.5,54*,5,-5,75*,0.3
CC(C)CCC(C)N=Cc1c(O)n(Cc2ccccc2)c(=O)c2ccccc12 (centres undefined),0.1,86*,6,-4,-4,1
O=C(NCc1ccc(C(F)(F)F)cc1)C1CC(c2ccccc2[N+](=O)[O-])=NO1 (centres undefined),1.8,-77,3,0,38,0.6
CC1CC(C)CN(C(=O)Cn2c(-c3nonc3N)nc3ccccc32)C1 (centres undefined),x,x,6,-1,x,x
CS(=O)(=O)N1N=C(c2ccc3nccnc3c2)CC1c1ccccc1 (centres undefined),0.6,42,3,-1,27,0.7
CCc1c(C)nc2ncnn2c1N1CCCC(C(=O)Nc2cc(F)ccc2C)C1 (centres undefined),0.2,85*,-25,26,23,0.8
SMILES,CYP2C9 activ,CYP2C9 inhib,sEH activator,sEH inh,CYP2C19 inhib,CYP2C19 activ
CN1CCN(Cc2cccc(Oc3ccccc3)c2)CC1,0.9,10,2,-8,69*,0.3
COc1cccc(-c2cc(C(=O)NCCCn3ccnc3)no2)c1,0.3,71*,0,-2,80*,0.2
COc1ccc(-c2nnc(-c3ccc(N)cc3)o2)cc1,0.2,77*,-6,5,8,0.9
O=C1c2ccccc2C(Nc2ccc3c(c2)OCO3)N1Cc1ccco1 (centres undefined),x,x,-13,13,x,x
COc1ccc2[nH]c(O)c(NC(C)=O)c2c1,0.4,63*,-6,4,8,0.9
Cc1cc(=O)oc2cc(OCC(=O)N3c4ccccc4CC3C)ccc12 (centres undefined),0.9,14,6,-6,14,0.9
COc1cc2ccccc2cc1C(=O)Nc1ccccc1N1CCN(S(C)(=O)=O)CC1,0.5,47,0,-5,50*,0.5
